Measurements reported in the supplement of paper PMC12067093, “Discovery and optimisation of a covalent ligand for TRIM25 and its application to targeted protein ubiquitination” (Chemical Science, 2025).
About 21,000 targets were measured; listed, in parts, are those with the largest changes and a random draw of the rest.

Compound: CC1Cc2ccccc2N1C(=O)C1CCCN(C1)C(=O)CCl (mixture of isomers) [TRIM25 ligand 11 (diastereomer mixture)]
Experiment: probe-labelled cysteine peptide fold change vs DMSO (competition) (log2 fold change); higher = less target engagement (more negative = stronger competition)
Conditions: THP-1, incubation time: 4 h
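Further: competitive chemoproteomic profiling in live THP-1 cells with an iodoacetamide desthiobiotin (IA-DTB) probe, comparing probe-labelled peptide intensities in compound-treated cells against DMSO-treated controls.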

UniProt P52789, sequence (P52789 whole entry, looked up): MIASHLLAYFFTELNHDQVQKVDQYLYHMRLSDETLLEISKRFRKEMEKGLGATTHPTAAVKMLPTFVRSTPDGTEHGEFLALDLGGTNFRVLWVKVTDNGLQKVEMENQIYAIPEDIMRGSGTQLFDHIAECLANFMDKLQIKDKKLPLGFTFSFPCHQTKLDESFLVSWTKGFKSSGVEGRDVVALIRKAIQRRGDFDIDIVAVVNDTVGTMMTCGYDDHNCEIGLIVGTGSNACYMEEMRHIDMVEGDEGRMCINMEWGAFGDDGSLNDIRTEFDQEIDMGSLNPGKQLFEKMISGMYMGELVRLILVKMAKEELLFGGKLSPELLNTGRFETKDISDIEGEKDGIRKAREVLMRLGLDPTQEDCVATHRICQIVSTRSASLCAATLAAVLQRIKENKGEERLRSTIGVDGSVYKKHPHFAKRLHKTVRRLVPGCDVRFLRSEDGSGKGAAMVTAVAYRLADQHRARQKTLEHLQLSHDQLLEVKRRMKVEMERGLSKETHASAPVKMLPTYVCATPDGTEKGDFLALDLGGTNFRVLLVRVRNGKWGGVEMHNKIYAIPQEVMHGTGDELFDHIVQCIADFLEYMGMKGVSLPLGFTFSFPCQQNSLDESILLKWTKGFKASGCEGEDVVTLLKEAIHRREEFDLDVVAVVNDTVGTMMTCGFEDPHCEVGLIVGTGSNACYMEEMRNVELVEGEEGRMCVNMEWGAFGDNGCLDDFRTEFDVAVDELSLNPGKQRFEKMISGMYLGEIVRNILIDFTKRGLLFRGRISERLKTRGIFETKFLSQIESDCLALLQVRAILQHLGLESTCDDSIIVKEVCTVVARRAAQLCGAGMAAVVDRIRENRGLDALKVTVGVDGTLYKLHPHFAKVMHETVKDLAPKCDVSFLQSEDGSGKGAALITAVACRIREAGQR
UniProt P50440, sequence (P50440 whole entry, looked up): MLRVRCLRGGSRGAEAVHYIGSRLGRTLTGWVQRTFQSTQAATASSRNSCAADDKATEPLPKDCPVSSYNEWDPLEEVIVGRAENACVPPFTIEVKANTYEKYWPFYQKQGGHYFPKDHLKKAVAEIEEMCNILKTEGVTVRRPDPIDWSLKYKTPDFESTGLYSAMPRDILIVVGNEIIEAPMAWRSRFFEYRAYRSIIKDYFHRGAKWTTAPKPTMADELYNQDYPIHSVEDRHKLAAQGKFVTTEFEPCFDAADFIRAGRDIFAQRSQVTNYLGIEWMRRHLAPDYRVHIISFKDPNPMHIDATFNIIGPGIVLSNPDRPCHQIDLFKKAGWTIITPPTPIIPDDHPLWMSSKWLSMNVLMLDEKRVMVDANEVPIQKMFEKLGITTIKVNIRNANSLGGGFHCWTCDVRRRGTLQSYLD
UniProt P57764, sequence (P57764 whole entry, looked up): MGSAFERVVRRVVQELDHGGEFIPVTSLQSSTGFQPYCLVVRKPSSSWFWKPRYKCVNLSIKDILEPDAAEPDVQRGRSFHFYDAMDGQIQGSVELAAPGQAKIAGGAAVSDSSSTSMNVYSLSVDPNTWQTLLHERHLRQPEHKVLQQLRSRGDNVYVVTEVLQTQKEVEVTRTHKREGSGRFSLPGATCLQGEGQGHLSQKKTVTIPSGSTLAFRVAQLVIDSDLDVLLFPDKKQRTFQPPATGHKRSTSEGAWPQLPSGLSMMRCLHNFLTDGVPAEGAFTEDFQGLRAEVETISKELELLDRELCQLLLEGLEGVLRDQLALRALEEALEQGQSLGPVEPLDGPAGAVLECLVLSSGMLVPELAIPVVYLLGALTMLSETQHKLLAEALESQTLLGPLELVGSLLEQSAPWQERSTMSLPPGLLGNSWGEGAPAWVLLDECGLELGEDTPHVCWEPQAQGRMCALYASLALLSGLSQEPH
UniProt P51858, sequence (P51858 whole entry, looked up): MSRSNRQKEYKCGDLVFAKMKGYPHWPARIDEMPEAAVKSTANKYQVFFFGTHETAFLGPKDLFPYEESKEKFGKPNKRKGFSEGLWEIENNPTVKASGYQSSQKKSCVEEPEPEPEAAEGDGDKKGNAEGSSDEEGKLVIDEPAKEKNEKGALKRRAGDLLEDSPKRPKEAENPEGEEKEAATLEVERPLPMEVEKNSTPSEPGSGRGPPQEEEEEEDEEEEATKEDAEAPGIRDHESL
UniProt P22102, sequence (P22102 whole entry, looked up): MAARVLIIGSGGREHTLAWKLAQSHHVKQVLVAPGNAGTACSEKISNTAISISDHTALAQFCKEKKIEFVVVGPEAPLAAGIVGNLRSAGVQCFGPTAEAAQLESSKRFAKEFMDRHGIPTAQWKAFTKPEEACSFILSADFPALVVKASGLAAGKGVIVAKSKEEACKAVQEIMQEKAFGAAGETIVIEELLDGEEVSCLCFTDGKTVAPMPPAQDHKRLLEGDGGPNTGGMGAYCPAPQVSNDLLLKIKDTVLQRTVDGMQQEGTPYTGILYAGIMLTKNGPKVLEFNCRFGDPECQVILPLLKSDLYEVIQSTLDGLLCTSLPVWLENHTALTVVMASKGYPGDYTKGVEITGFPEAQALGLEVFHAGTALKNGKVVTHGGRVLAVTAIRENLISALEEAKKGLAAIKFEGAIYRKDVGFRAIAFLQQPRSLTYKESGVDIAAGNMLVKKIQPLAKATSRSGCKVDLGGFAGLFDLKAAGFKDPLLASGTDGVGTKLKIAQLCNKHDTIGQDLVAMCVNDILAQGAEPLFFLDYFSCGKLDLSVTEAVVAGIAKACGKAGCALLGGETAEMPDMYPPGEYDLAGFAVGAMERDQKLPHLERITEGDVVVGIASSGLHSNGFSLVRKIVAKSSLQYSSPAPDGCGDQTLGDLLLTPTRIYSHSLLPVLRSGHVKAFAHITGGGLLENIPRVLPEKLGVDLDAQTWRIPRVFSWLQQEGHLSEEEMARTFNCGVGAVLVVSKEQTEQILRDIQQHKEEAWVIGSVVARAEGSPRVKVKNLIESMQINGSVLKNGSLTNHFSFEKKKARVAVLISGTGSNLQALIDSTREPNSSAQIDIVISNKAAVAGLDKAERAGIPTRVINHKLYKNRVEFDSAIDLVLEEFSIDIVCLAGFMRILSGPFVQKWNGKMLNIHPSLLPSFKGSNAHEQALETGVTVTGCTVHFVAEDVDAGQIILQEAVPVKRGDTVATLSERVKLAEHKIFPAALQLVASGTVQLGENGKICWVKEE
UniProt Q0VDF9, sequence (Q0VDF9 whole entry, looked up): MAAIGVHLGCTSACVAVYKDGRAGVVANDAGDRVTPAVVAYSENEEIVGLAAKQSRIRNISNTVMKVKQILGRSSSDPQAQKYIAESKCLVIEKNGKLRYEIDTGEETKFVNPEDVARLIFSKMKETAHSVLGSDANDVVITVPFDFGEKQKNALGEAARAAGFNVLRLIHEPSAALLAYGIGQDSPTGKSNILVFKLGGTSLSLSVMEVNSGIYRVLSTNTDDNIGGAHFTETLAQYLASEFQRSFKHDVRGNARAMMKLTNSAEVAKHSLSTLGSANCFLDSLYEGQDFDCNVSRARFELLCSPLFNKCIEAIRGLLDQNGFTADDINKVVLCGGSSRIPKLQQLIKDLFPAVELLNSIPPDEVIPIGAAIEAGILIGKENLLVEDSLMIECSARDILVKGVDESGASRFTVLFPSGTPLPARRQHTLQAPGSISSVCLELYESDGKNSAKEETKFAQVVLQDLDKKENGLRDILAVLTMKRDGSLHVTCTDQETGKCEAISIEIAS
UniProt Q16836, sequence (Q16836 whole entry, looked up): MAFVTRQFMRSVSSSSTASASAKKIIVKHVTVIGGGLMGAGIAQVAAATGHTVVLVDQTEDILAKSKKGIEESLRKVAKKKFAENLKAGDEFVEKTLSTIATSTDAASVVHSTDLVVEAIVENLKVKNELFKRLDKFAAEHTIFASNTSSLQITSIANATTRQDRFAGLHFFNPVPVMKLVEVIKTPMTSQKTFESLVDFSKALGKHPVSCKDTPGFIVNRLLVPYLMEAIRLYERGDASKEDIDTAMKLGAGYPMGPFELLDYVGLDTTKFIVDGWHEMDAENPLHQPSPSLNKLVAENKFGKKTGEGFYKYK
UniProt P04899, sequence (P04899 whole entry, looked up): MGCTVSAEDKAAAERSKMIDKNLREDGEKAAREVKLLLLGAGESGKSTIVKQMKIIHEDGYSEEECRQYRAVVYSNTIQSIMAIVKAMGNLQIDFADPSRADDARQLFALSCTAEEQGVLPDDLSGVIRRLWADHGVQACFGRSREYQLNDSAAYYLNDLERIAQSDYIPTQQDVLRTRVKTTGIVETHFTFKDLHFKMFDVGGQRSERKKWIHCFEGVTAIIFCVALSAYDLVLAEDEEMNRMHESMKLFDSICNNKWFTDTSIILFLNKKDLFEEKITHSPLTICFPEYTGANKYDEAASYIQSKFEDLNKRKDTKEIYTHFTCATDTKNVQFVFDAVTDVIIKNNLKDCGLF
UniProt O00178, sequence (O00178 whole entry, looked up): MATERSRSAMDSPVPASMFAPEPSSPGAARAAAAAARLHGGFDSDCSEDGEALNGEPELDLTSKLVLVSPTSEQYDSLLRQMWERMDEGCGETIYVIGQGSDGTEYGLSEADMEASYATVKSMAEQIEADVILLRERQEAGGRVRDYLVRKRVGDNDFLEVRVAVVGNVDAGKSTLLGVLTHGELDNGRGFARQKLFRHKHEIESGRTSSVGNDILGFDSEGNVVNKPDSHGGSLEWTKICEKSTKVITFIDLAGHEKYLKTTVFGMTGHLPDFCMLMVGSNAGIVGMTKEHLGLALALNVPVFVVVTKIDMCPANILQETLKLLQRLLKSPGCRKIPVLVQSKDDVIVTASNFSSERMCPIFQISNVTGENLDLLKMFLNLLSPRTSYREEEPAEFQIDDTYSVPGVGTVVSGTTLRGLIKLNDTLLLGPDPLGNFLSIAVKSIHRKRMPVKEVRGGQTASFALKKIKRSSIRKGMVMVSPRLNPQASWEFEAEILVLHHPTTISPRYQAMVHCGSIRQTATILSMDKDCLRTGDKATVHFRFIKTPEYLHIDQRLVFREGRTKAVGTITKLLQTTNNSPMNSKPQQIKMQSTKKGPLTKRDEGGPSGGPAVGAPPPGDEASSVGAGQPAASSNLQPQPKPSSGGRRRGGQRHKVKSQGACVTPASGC

Target	probe-labelled cysteine peptide fold change (10 µM)	probe-labelled cysteine peptide fold change (50 µM)
GNAI2_P04899_287_ITHSPLTICFPEYTGANKYDEAASYIQSK (UniProt P04899)	-0.134	-0.103
GART_P22102_93_SAGVQCFGPTAEAAQLESSK (UniProt P22102)	0.0151	-0.0827
GTPBP1_O00178_515_YQAMVHCGSIR (UniProt O00178)	-0.0472	0.0726
GSDMD_P57764_268_CLHNFLTDGVPAEGAFTEDFQGLRAEVETISK (UniProt P57764)	0.377	0.487
GPATCH8_Q9UKJ3_795_HKGELPPSSCQR (UniProt Q9UKJ3)	-0.186	-0.0452
HPCAL1_P37235_185_LLQCDPSSASQF<|>HPCA_P84074_185_LLQCDPSSASQF (UniProt P84074+P37235)	0.00885	-0.0604
HSPA14_Q0VDF9_394_ENLLVEDSLMIECSAR (UniProt Q0VDF9)	-0.368	-0.17
HDGF_P51858_108_KSCVEEPEPEPEAAEGDGDKK (UniProt P51858)	-0.541	-0.677
GTF3C3_Q9Y5Q9_810_GPCQESFYNLGR (UniProt Q9Y5Q9)	0.136	0.284
GCLC_P48506_295_GYVSDIDCR (UniProt P48506)	0.0316	0.199
HK2_P52789_133_GSGTQLFDHIAECLANFMDK (UniProt P52789)	0.165	-0.083
HADH_Q16836_211_ALGKHPVSCK (UniProt Q16836)	-0.647	-0.601
GATM_P50440_131_KAVAEIEEMCNILK (UniProt P50440)	-0.271	-0.2
